A collection of fitness landscapes (doi:10.1016/j.celrep.2020.107928)
Over roughly 81,000 sequences, “one-hybrid fitness for binding parS DNA” has its median near -0.17; the highest 2% begin near 0.51. Only a selection was taken, and the highest values are over-represented in it overall.

B1: Caulobacter ParB omega fusion; a variant is named by its letters at X, in order, B8GW30 (parent)
chain: MESVVVGEPGMSEGRRGLGRGLSALLGEVDAAPAQAPGEQLGGSREAPIEILQRNPDQPRRTFREEDLEDLSNSIREKGVLQPILVRPSPDTAGEYQIVAGERAWRAAQRAGLKTVPIMVRELDDLAVLEIGIIENVQRADLNVLEEALSYKVLMEKFERTQENIAQTIGKSXSHVANXMRLLXLPDEVQSYLVSGELTAXHARAIAAAADPVALAKQIIEGGLSVRETEALARKAPNLSAGKSKGGRPPRVKDTDTQALESDLSSVLGLDVSIDHRGSTGTLTITYATLEQLDDLCNRLTRGI

Variants of: B1
Experiment: one-hybrid fitness for binding parS DNA (scaled: cognate 1, non-cognate 0); higher = stronger binding
Details: with parS DNA site
Method in brief: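 Pre- and post-selection plasmids were Illumina-sequenced, three replicate libraries were pooled, and any variant with under 10 reads was removed. The libraries were Caulobacter ParB with four specificity codons randomised, selected in E. coli USO through a HIS3 reporter whose site is 19 bp from the promoter. Cells grew 48 hours at 37°C on M9 without histidine, with 0.1 mM IPTG and 5 mM 3-AT. Fitness is the log change in variant-to-wild-type read ratio, rescaled against cognate and non-cognate.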

one-hybrid fitness for binding parS DNA, 0.416:
RSRN

one-hybrid fitness for binding parS DNA, 0.264:
RWDY

one-hybrid fitness for binding parS DNA, 0.913:
RSRS

one-hybrid fitness for binding parS DNA, 0.43:
RQTN

one-hybrid fitness for binding parS DNA, 0.217:
RQTD

one-hybrid fitness for binding parS DNA, 0.81:
RCPG

one-hybrid fitness for binding parS DNA, 0.828:
RQVC

one-hybrid fitness for binding parS DNA, 0.955:
RINC

one-hybrid fitness for binding parS DNA, 0.88:
RQVG

one-hybrid fitness for binding parS DNA, 0.454:
RISN

one-hybrid fitness for binding parS DNA, 0.79:
RWNC
RFAT

one-hybrid fitness for binding parS DNA, 0.877:
RCRS

one-hybrid fitness for binding parS DNA, 0.513:
RINY

one-hybrid fitness for binding parS DNA, 0.284:
RINH

one-hybrid fitness for binding parS DNA, 0.253:
RYVH

one-hybrid fitness for binding parS DNA, 0.978:
RCSS

one-hybrid fitness for binding parS DNA, 0.503:
RKCA

one-hybrid fitness for binding parS DNA, 0.94:
RFNC

one-hybrid fitness for binding parS DNA, 0.211:
RQTF

one-hybrid fitness for binding parS DNA, 0.964:
RIYC

one-hybrid fitness for binding parS DNA, 0.247:
RIRF

one-hybrid fitness for binding parS DNA, 0.357:
RYVY

one-hybrid fitness for binding parS DNA, 0.97:
RILC

one-hybrid fitness for binding parS DNA, 0.939:
RQKG

one-hybrid fitness for binding parS DNA, 0.929:
RQTT

one-hybrid fitness for binding parS DNA, 0.231:
RIDH

one-hybrid fitness for binding parS DNA, 0.866:
RIDC

one-hybrid fitness for binding parS DNA, 0.977:
RMSS
RIHC

one-hybrid fitness for binding parS DNA, 0.594:
RTKM

one-hybrid fitness for binding parS DNA, 0.341:
RTYM

one-hybrid fitness for binding parS DNA, 0.493:
RGGT

one-hybrid fitness for binding parS DNA, 0.221:
RWNM

one-hybrid fitness for binding parS DNA, 0.752:
RYKC

one-hybrid fitness for binding parS DNA, 0.847:
RIRC

one-hybrid fitness for binding parS DNA, 0.348:
RNCA

one-hybrid fitness for binding parS DNA, 0.201:
REGT
RINF

one-hybrid fitness for binding parS DNA, 0.998:
RSAS

one-hybrid fitness for binding parS DNA, 0.92:
RICC

one-hybrid fitness for binding parS DNA, 0.793:
RKQS
RFDC
RYKS

one-hybrid fitness for binding parS DNA, 0.269:
RQKH

one-hybrid fitness for binding parS DNA, 0.317:
RWCA

one-hybrid fitness for binding parS DNA, 0.514:
RYKY

one-hybrid fitness for binding parS DNA, 0.912:
RHSS

one-hybrid fitness for binding parS DNA, 0.91:
RSGT

one-hybrid fitness for binding parS DNA, ≤ 0.2:
MEVG
LAGY
QVDH
IRKY
FNNR
TAFI
QSRA
TERS
APMD
RKQD
ERKR
LEPN
CCRD
QNCR
RQVK
RQVQ
WNHS
KAIM
IGNS
NFGS
GEDR
QFAT
GTTA
ATEM
TLKA
TQQG
HCKF
YAFG
KYYR
ILTL
RPSS
RCSD
RMSH
RMSD
RHSP
RISD
AKPM
LGTM
TQKH
LPSR
NDSK
CAPL
RWPN
SQSF
PHLE
GVSS
LVRT
FMSD
RFSP
RFSH
FMSS
RKSP
IYTS
TWRH
GPLA
YVAM
HRKW
RSSP
RSSD
YNTS
RPGT
RDGT
TFAS
AMCN
LFSE
CKQG
NSAT
RQKR
RQVF
RQKK
RQVR
RWDM
RWNR
GKCT
STTT
WKGT
SGKS
RITI
RAPH
RAIF
RPPG
RDPG
RAIH
RAPD
NVNI
DVVY
LLTC
GHGR
HSMG
ATMR
RSAD
RSAP
RCAP
RPAS
NQVG
TRNP
TIYS
IDLD
SILM
LWSP
SLKT
GRNC
RPYS
RCYP
RCRD
RSRD
RPRS
SCVM
FTPD
ALCC
WPLG
IPVF
FYHT
RPNY
RIDD
TGRK
MPPM
WDNC
KSER
STLE
DQQL
GHWC
KPDR
TRSC
NTIS
RGCA
RPCA
QSLF
QAWS
ATLF
PAPL
PDPW
DFDR
QQYT
KPHF
DHCA
LGTH
RQTQ
RQTP
RQTH
RQTK
KANM
NRAG
PIVT
QDIR
IPSC
PVWG
CTRC
QFWR
VWSI
QVFN
NFDC
RFNE
RFDF
AFNC
PPHC
DNGY
RIYQ
RIHQ
RIYR
RILR
RIHK
RNGM
LKKY
QVQI
YEHV
QGHV
HFFL
LRSA
AADE
CFNA
WWKS
ECSL
PWPM
PHSN
LVPK
MIPM
QNKH
NKQR
RIDK
RICP
RIRQ
RIDQ
QALV
MYER
ARTT
ANKV
AYCY
ALWS
ECMV
RYVF
RYVQ
RYKR
TTLV
NFAT
RFFF
RFFM
DFAT
QAHK
TRYI
RYKP
RYKD
TITP
LFYR

one-hybrid fitness for binding parS DNA, 0.369:
RYKM

one-hybrid fitness for binding parS DNA, 0.396:
RIDY

one-hybrid fitness for binding parS DNA, 0.99:
RSSS

one-hybrid fitness for binding parS DNA, 0.296:
RKSN

one-hybrid fitness for binding parS DNA, 0.462:
RYYY

one-hybrid fitness for binding parS DNA, 1.01:
RFSS
RCAS
RQTG

one-hybrid fitness for binding parS DNA, 0.378:
RSKM

one-hybrid fitness for binding parS DNA, 0.258:
RIND

one-hybrid fitness for binding parS DNA, 0.315:
RTVM

one-hybrid fitness for binding parS DNA, 0.381:
RINM

one-hybrid fitness for binding parS DNA, 0.364:
RYVN

one-hybrid fitness for binding parS DNA, 0.259:
RISH

one-hybrid fitness for binding parS DNA, 0.379:
RHSN

one-hybrid fitness for binding parS DNA, 0.923:
RINS

one-hybrid fitness for binding parS DNA, 0.579:
RSCA

one-hybrid fitness for binding parS DNA, 0.209:
RYVW
RISP

one-hybrid fitness for binding parS DNA, 1:
RLQS
RASS
RCYS

one-hybrid fitness for binding parS DNA, 0.635:
RWDC

one-hybrid fitness for binding parS DNA, 0.225:
RASH

one-hybrid fitness for binding parS DNA, 0.282:
RICF

one-hybrid fitness for binding parS DNA, 0.987:
RIDS

one-hybrid fitness for binding parS DNA, 0.206:
RLQP
RQEF

one-hybrid fitness for binding parS DNA, 0.871:
RAIG

one-hybrid fitness for binding parS DNA, 0.992:
RISS

one-hybrid fitness for binding parS DNA, 0.331:
RQTM

one-hybrid fitness for binding parS DNA, 0.3:
RKQN

one-hybrid fitness for binding parS DNA, 0.966:
RQTC

one-hybrid fitness for binding parS DNA, 0.677:
RCCA

one-hybrid fitness for binding parS DNA, 0.517:
RTRM

one-hybrid fitness for binding parS DNA, 0.926:
RQKC

one-hybrid fitness for binding parS DNA, 0.882:
RCGT

one-hybrid fitness for binding parS DNA, 0.324:
RLQH

one-hybrid fitness for binding parS DNA, 0.907:
RYVC

one-hybrid fitness for binding parS DNA, 0.811:
RKSS

one-hybrid fitness for binding parS DNA, 0.984:
RQTS

one-hybrid fitness for binding parS DNA, 0.569:
RAPG

one-hybrid fitness for binding parS DNA, 0.55:
RHCA

one-hybrid fitness for binding parS DNA, 0.435:
RASN

one-hybrid fitness for binding parS DNA, 0.289:
RTDM

one-hybrid fitness for binding parS DNA, 0.554:
FMSQ

one-hybrid fitness for binding parS DNA, 0.572:
RTCA

one-hybrid fitness for binding parS DNA, 0.582:
RFFT

one-hybrid fitness for binding parS DNA, 0.969:
RISC

one-hybrid fitness for binding parS DNA, 0.633:
RMCA

one-hybrid fitness for binding parS DNA, 0.976:
RYVS

one-hybrid fitness for binding parS DNA, 0.333:
RILM

one-hybrid fitness for binding parS DNA, 0.433:
RQKN
